Test results taken from PubChem BioAssay (NCI).
The panel holds about 83,000 compounds, 20% with a hit somewhere; the sample as a whole holds those more often.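 The endpoint reported here, percent growth, reads 100 for growth as untreated, 0 for no net growth and -100 for all cells dead.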 Calls of active or inactive are those of the source. The calls were made as follows: active = growth percent below 10; inactive = the rest.

Tested on: HL-60(TB) leukemia
Assay: NCI-60 one-dose screen, 48 h (100 = growth as untreated, 0 = no growth, -100 = all killed)
Settings: 10 µM unless noted

| Compound | growth |
| --- | --- |
| Cn1c(COC(=O)N2CCCCC2)nc2c(N3CCOCC3)nc(-c3ccccc3)nc21 | -28% (active) |
| CC(=O)N1N=C(c2ccc(Nc3nc(Nc4ccc(F)cc4)nc(Nc4ccc(Cl)cc4)n3)cc2)CC1c1ccc(Cl)cc1 (stereo unspecified) | 166% (inactive) |
| Cc1ccc(C2=NNC(c3sc(Cl)nc3Cl)C2)cc1 (stereo unspecified) | 92.7% (inactive) |
| O=C(/C(Br)=C/c1ccccc1)c1ccccc1 | -2.59% (active) |
| COc1ccc(C(=O)Cn2c(C(=O)c3ccc(OC)cc3)nc3ccccc32)cc1 | -50.7% (active) |
| COc1ccc2c(c1)C(=O)/C(=C/c1ncc([N+](=O)[O-])n1C)O2 | -7.47% (active) |
| c1ccc(Cc2cccc[n+]2C(c2ccccc2)c2ccccc2)cc1 | 4.63% (active) |
| Clc1cc2c(nn1)Nc1ccccc1S2 | 102% (inactive) |
| CS(=O)(=O)Nc1cncc(-c2ccc3ncnc(Nc4ccc(F)c(Cl)c4)c3c2)c1 | 6.11% (active) |
| COc1ccc2nc3cc(Cl)ccc3c(N3CCN(c4ccnc(N5CCN(C)CC5)n4)CC3)c2c1 | 29.8% (inactive) |
| Cc1c(C(=N)C(C#N)C#N)c(=N)oc2c1ccc1ccccc12 | 65.2% (inactive) |
| Cn1cc(C(=O)NCCC(=N)N)cc1NC(=O)CN=C(N)N | 102% (inactive) |
| CC(C)COCC(CN(Cc1ccccc1)c1ccccc1)N1CCCC1 (stereo unspecified) | 82.4% (inactive) |
| O=C(NNC(=O)c1nc2cc(F)ccc2n2cccc12)c1cnccn1 | 17.8% (inactive) |
| CCOc1ccc(/C=N\N=C\c2ccc(OCC)cc2)cc1 | 76.6% (inactive) |
| CCN(CC)CC(O)c1cc(-c2ccc(Cl)cc2)nc2c(C)c(Cl)ccc12 (stereo unspecified) | -71.5% (active) |
